GCN5L2 inh: blocks human GCN5L2 histone acetyltransferase; Q92830; GCN5L2 HAT assay, ThioGlo1 CoA-SH fluorescence; Potency, µM (series often up to 58.9 µM), for inactives: at the top dose activity change, negative = inhibition, actives largely listed as inhibitors; 0.21% of 390,000 active; AID 504327; note: potency is the fitted concentration of half-maximal effect
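Enzyme at 20nM final was mixed with library compounds for 15 min at room temperature. Peptide H3(1-25) at 75uM, acetyl-CoA at 70uM and ThioGlo1 at 50uM were then added. Plates were read immediately and after 20 min (Ex340nm/Em540nm).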
VDR inh: vitamin D3 receptor (human) inhibition; P11473; VDR-SRC2-3 peptide fluorescence polarization, 2 h; Potency, µM, inactives show max response, negative = inhibition, hits mostly inhibitors; 0.93% of 400,000 active; note: potency is the fitted concentration of half-maximal effect
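The screen uses fluorescence polarization to detect compounds that interfere with recruitment of the SRC2-3 coactivator peptide to VDR; plates are read after 2 h at room temperature.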
PLK1 PBD block: blocks phosphopeptide binding to human PLK1 polo-box domain. P53350. Plk1 PBD binding of FITC phosphopeptide, fluorescence polarization. Potency, µM, for the others: max response, negative = inhibition, actives largely listed as inhibitors. 2.8% of 360,000 active; note: potency is the fitted concentration of half-maximal effect; series mostly up to about 57 µM; nearly all actives have a fitted effect of over 65% in size
Target sequence (P53350 whole entry, looked up, the tested form may be a part): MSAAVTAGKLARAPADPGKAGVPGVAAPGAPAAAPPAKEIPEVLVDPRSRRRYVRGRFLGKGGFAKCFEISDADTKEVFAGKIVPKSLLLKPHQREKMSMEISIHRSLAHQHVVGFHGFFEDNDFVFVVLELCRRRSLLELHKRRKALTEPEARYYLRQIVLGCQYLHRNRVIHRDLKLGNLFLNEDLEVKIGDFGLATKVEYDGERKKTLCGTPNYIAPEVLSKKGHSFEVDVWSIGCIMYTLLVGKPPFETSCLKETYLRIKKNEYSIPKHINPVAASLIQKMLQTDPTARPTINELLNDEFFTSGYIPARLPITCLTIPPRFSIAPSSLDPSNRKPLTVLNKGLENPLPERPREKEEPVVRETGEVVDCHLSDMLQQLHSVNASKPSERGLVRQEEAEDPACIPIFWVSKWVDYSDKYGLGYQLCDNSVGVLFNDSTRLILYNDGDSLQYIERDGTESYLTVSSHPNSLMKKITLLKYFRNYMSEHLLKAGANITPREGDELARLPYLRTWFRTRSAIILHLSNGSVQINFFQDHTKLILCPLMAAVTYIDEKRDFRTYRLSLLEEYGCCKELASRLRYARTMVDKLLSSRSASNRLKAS
GLS inhibitor: inhibitors of human glutaminase (GLS); GLS enzymatic activity, qHTS titration; Potency, µM (top dose mostly 45.5 µM), without a hit: at the highest dose activity change, negative = inhibition, usual class: inhibitors; 0.21% of 410,000 active; O94925; AID 624170; note: potency is the fitted concentration of half-maximal effect
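hKGA in 45 mM KH2PO4 (pH 8.2), 0.02% Tween-20 with compound, then 1mM L-Glutamine (stock as added) plus glutamate oxidase/HRP/Amplex red coupling mix. Fluorescence read initially and after 30 min at RT; signal change reflects glutamate formation.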
PI4K2A inh: blocks human PI4K2A kinase activity; purified PI4K2A, ADP-Glo luminescence, 1 h; hits give low values; activity change, negative = inhibition, % at 76.9 µM; 0.13% of 420,000 active; Q9BTU6; in the data active = activity change below about -50%; inconclusive = mostly about -30% to -49%;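 note: -100% = wells without enzyme as full effect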
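ADP-Glo luminescence measured ADP generated by PI4K2A enzyme (4 ug/mL before mixing) with 1.2 mM PI substrate (pre-mix) and 300 microM ATP (pre-mix). Tris pH7.5 buffer with MgCl2, Triton X-100; 1 h reaction at ambient temperature.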
* hit, by the source's call; ? = inconclusive; . = no result given. The list is not random: actives were taken first. Their share in the collection is about 3.1%. Unless noted, calls come from the whole dose curve; as a rule, active = well fitted curve in the direction sought with a large enough effect; inconclusive = small, poorly fitted or top-dose-only effect, or another doubt; inactive = no such curve, though single readings can be large; an effect the other way counts as inactive or inconclusive. Unless noted, % is set by controls: 0 for no effect and ±100 for the full control effect.

SMILES	GCN5L2 inh	VDR inh	PLK1 PBD block	GLS inhibitor	PI4K2A inh
CCn1c(-c2ccc(N(C)C)cc2)nc2ccccc21	-2.9%	11.2%	0.1%	21.1%	-5.1
CN1CCN(Cc2nc3ccccc3c(=O)n2Cc2nc(-c3cccc([N+](=O)[O-])c3)cs2)CC1	-8.3%	-9.6%	26.7µM*	-3.2%	-6.8
COc1ccccc1/C=C/C(=O)c1cc(Br)ccc1OC(=O)c1ccco1	.	?	23.8µM*	7.5%	36.8
N[C@H](C(=O)Nc1ccc(Cl)cc1C(=O)c1ccc[nH]1)c1ccccc1	.	.	.	.	-3.5
Cc1ccc(S(=O)(=O)NC(=O)c2cc(C)n(-c3cc(S(=O)(=O)N4CCOCC4)ccc3N3CCCC3)c2C)cc1	-12.4%	18.0%	29.9µM*	1.8%	-8.9
CCc1nnc(NS(=O)(=O)c2ccc(N/C=C\C(=O)c3ccc4ccccc4c3)cc2)s1	-9.3%	-23.2%	23.8µM*	4.9%	-4.7
Cc1cc(NS(=O)(=O)c2ccc(NC(=O)CSc3nc4sc(C)c(C)c4c(=O)[nH]3)cc2)no1	14.1µM*	-15.8%	-18.9%	5.9%	-6.5
COc1ccc2c(c1)C(=O)[C@@H](OC(=O)NCCOc1ccccc1)[C@H](c1ccc(OC)c(Br)c1)O2	.	-0.6%	.	.	.
CN(C)[C@@H]1C(=O)C(C(N)=O)=C(O)[C@@]2(O)C(=O)C3=C(O)c4c(O)cccc4C[C@H]3C[C@@H]12	.	.	.	.	-2.8
COc1ccc(-c2oc3ccccc3c2C(=O)OCc2ccccc2)cc1	-3.0%	-20.2%	23.8µM*	4.1%	-4.3
Cc1ccccc1-n1c(Cn2c(=O)sc3ccccc32)nnc1SCC(=O)NCC1CCCO1 (stereo unspecified)	-0.4%	-7.2%	21.2µM*	18.5%	-0.8
O=C1CCC(C(=O)OCC(=O)c2ccccc2)N1 (stereo unspecified)	-1.1%	?	26.7µM*	-10.9%	-7.3
O=C(CSc1nc2ccccc2c(=O)n1-c1ccc(Cl)cc1)NNC(=S)Nc1ccccc1	.	.	.	.	1.9
COc1ccc(CN2CCN(c3nc4ccccc4s3)CC2)cc1	-2.2%	-4.9%	-3.8%	3.2%	0.5
COCCn1c(SCC(=O)Nc2ccccc2OC)nc2c(oc3ccccc32)c1=O	-1.9%	21.6%	-12.6%	2.3%	3.6
COc1ccc(-n2c(N)c(C(=O)NCC3CCCO3)sc2=S)cc1 (stereo unspecified)	1.5%	4.6%	-3.5%	3.1%	5.7
CCOC(=O)C1=C(C)N=c2s/c(=C\c3ccc(OCC(=O)O)cc3)c(=O)n2C1c1ccc(Cl)cc1 (stereo unspecified)	-23.5%	79.4µM*	10.3%	?	-21.0
Clc1ccc(-c2csc(N3CCSCC3)n2)cc1	-4.3%	-29.0%	23.8µM*	-1.9%	-5.1
Cc1cccc(NC2=NC(C)(C)N=C(N)N2)c1C	3.8%	25.1µM*	4.3%	5.3%	-0.8
COc1cccc(CNC(=O)c2nn(C)c3c2CS(=O)(=O)c2ccccc2-3)c1	-5.3%	4.7%	.	1.3%	-0.5
O=C(NCCc1c[nH]c2ccccc12)/C(=C\c1cccs1)NC(=O)c1ccccc1	-1.7%	-5.2%	26.7µM*	19.6%	3.8
Cc1ccc(S(=O)(=O)N/N=C2/CC(c3ccccc3)Oc3ccccc32)cc1[N+](=O)[O-] (stereo unspecified)	-14.9%	1.1%	11.9µM*	23.2%	-7.7
O=C(NCC(=O)N1CCN(c2ccccc2O)CC1)C1CCCCC1	-9.3%	20.1%	-5.6%	5.62µM*	4.1
COCCn1c(SCC(=O)Nc2cccc(C)c2C)nc2c(oc3ccccc32)c1=O	0.5%	-12.0%	.	-2.7%	-66.3*
Cc1ccc(C)c(OCC(O)CN2CCCCC2C)c1 (stereo unspecified)	-0.3%	15.4%	-3.8%	-6.1%	-1.1
SMILES	GCN5L2 inh	VDR inh	PLK1 PBD block	GLS inhibitor	PI4K2A inh
Cc1c(N)c(C(C)(C)C)cc(C(C)(C)C)c1[N+](=O)[O-]	-4.7%	-4.5%	-3.8%	0.2%	1.2
O=C(OCc1cn(Cc2ccc(Cl)cc2)nn1)N1CCOCC1	.	.	.	.	-0.7
Cc1ccc(NC(=O)CNC(=O)N2CC(=O)Nc3ccccc32)cc1F	-2.4%	?	7.52µM*	28.9%	3.1
O=C(O)c1ccc(N/C(=N\S(=O)(=O)c2ccc(Cl)cc2)c2ccccc2)cc1	1.1%	-6.6%	-9.6%	-1.7%	6.2
O=C(Cc1ccc(Br)cc1)Nc1ccc(S(=O)(=O)NCC2CCCO2)cc1 (stereo unspecified)	-2.9%	?	23.8µM*	0.0%	-6.3
COc1cccc(-c2nccc(NCc3ccc(OC)cc3OC)n2)c1	-20.6%	-8.0%	.	.	.
CN(C)S(=O)(=O)c1cccc(NC(=S)NC(=O)c2ccco2)c1	-5.3%	-7.7%	-2.7%	1.9%	6.8
C=CCOC(=O)C1=C(C)NC(SCC(=O)OCC)=C(C#N)C1c1ccc(O)c(OC)c1 (stereo unspecified)	-10.6%	-18.0%	-20.4%	7.7%	-2.6
Cc1[nH]n(-c2ccccc2)c(=O)c1C(c1ccccc1C(=O)O)c1c(C)[nH]n(-c2ccccc2)c1=O	-4.3%	-2.9%	-4.5%	-0.7%	1.7
O=C(N/N=C/c1ccc(N2CCOCC2)o1)c1cccc(F)c1	-10.7%	39.8µM*	-16.2%	-4.3%	-1.9
CC(=O)Oc1ccc2c(c1)CC[C@@H]1[C@@H]2CC[C@]2(C)[C@@H](O)CC[C@@H]12	.	.	.	.	-0.9
Cc1ccccc1C(=O)Nc1cc(S(=O)(=O)N2CCCCC2)ccc1N1CCN(C)CC1	1.2%	8.2%	5.97µM*	-1.6%	-5.0
CNC1(c2nnnn2-c2ccccc2C)CCOC(C)(C)C1 (stereo unspecified)	1.1%	22.4µM*	15µM*	?	0.5
COCc1cc(C)nc(SCc2ccc(Cl)cc2)c1C#N	-25.5%	7.9%	-3.5%	-6.6%	-0.5
O=c1c(CCc2ccccc2)nc2cnc(N3CCOCC3)nc2n1-c1ccccc1	-14.4%	-7.9%	.	.	.
C=CCN(C(=O)CCC(=O)O)C1CC(=O)N(c2ccc(OC)cc2)C1=O (stereo unspecified)	-4.6%	-6.3%	-2.7%	-9.1%	-2.9
Cc1ccc(C)c(S(=O)(=O)Nc2ccc(O)c(C(=O)O)c2)c1	0.5%	?	29.9µM*	19.5%	-14.2
Cc1noc(C)c1S(=O)(=O)N(CC(=O)NCc1ccccc1Cl)c1ccc(C(C)C)cc1	-7.5%	-17.8%	.	2.6%	-0.8
COc1ccc2[nH]c3c(c2c1)CCN[C@]31C(=O)N(Cc2ccccc2)c2ccccc21	.	.	.	.	3.2
CCN(CC)S(=O)(=O)c1ccc(N2CCOCC2)c(NC(=O)c2ccccc2)c1	0.3%	15.0%	-5.5%	-6.0%	1.9
CC1=C(C(N)=O)N2C(=O)[C@@H](NC(=O)Cc3ccccc3)C2SC1 (stereo partly specified)	.	-13.6%	.	.	.
C=C[C@](C)(O)CCC1C(=C)CC(OC(C)=O)C2C(C)(C)CCCC12C (stereo partly specified)	-19.5%	-9.4%	.	.	.
CC[C@H]1C=C[C@@H](C(=O)NS(=O)(=O)c2ccc(C)cc2)N(C(C)=O)C1	.	.	.	.	3.4
Cc1ccc2c(c1)CCCN2S(=O)(=O)c1cccc(C(=O)Nc2ccccc2C(=O)O)c1	.	.	18.9µM*	.	.

Compound activity (PubChem)
